Laboratory results from article PMC7862700, “An all-to-all approach to the identification of sequence-specific readers for epigenetic DNA modifications on cytosine”.

How the values were obtained:
Assay in all cases: DAPPL (digital affinity profiling via proximity ligation, sequencing); 10 mM Tris-HCl pH 7.5, 50 mM NaCl, 1 mM DTT, 4% glycerol, room temperature, 30 min; GST-TFs on glutathione beads, 16-mer random dsDNA library, 0.1% formaldehyde crosslink after washing; high values mean tight binding
Details in all cases: protein: recombinant; tags: N-terminal GST; dsDNA, one strand shown
[1] = molecular target: T1, FLI1 (Homo sapiens, UniProt Q01543 1-452)
T1 sequence: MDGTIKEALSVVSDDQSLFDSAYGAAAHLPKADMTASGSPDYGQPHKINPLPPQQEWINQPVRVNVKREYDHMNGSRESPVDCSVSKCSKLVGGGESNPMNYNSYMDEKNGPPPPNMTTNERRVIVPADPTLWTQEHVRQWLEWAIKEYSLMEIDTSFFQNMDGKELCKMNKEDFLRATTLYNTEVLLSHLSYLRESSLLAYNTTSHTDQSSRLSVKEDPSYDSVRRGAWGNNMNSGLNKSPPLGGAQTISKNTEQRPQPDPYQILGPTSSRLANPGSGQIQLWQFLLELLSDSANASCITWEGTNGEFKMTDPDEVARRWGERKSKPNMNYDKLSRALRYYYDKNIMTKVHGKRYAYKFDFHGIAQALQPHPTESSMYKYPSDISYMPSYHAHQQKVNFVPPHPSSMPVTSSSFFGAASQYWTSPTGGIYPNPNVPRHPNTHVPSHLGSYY
Summary of the method: (§1)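 Human transcription factors carrying a GST fusion were produced in yeast, bound to glutathione beads, tagged with DNA barcodes and pooled together with a tag-only sample. Each pool was held with 200 nmole of a random double-stranded 16-mer DNA library in Tris/NaCl/DTT/glycerol buffer for 30 min at room temperature, then washed, crosslinked in 0.1% formaldehyde, proximity-ligated with BsaI/T4 ligase (1 h, 37 °C), PCR-amplified and sequenced on an Illumina NextSeq500. Binding signal is the read frequency of each hexamer for a given factor divided by its frequency in the tag-only sample.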

[2] = molecular target: T2, ELK1 (Homo sapiens, UniProt P19419 1-428)
T2 sequence: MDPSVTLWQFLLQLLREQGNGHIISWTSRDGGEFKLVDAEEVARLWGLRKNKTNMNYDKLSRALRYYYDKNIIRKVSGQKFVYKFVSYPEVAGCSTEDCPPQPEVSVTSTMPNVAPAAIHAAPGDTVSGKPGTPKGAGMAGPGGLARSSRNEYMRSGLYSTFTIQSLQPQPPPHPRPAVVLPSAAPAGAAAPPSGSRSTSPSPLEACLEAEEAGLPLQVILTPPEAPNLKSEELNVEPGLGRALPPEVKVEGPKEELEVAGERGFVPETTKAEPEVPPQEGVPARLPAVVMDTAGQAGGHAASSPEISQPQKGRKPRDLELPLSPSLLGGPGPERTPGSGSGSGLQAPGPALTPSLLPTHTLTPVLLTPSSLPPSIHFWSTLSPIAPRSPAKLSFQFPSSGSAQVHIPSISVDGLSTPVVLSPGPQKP
Summary of the method: as §1

[3] = molecular target: T3, GABPA (Homo sapiens, UniProt Q06546 1-454)
T3 sequence: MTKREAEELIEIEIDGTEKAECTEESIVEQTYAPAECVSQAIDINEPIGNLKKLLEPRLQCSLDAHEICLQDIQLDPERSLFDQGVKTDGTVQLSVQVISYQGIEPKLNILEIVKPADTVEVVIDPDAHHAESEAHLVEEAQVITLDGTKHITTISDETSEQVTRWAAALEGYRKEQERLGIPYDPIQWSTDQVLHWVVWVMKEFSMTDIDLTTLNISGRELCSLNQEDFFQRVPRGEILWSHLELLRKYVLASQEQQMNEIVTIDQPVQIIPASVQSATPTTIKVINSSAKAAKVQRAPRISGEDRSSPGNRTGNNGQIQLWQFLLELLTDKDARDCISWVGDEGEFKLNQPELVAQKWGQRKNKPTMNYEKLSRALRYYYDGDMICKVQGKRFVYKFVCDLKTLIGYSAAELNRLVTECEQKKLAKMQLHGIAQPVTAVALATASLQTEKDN
Summary of the method: as §1

[4] = molecular target: T4, ERG (Homo sapiens, UniProt P11308 1-479)
T4 sequence: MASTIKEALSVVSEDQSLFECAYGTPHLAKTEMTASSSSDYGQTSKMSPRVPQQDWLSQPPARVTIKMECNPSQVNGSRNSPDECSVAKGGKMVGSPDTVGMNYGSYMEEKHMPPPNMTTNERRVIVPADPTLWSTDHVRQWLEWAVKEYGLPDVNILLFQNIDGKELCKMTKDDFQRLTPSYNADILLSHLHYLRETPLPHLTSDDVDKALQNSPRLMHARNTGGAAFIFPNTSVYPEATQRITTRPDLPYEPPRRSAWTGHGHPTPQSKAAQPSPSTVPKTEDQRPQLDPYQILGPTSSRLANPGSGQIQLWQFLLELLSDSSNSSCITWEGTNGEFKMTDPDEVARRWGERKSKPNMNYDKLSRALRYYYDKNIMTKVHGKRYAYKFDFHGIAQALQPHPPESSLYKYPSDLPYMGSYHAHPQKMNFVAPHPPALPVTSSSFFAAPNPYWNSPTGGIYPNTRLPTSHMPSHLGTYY
Summary of the method: as §1

[5] = molecular target: ELF1 (Homo sapiens, UniProt P32519 1-619)
Sequence of ELF1 (P32519 whole entry): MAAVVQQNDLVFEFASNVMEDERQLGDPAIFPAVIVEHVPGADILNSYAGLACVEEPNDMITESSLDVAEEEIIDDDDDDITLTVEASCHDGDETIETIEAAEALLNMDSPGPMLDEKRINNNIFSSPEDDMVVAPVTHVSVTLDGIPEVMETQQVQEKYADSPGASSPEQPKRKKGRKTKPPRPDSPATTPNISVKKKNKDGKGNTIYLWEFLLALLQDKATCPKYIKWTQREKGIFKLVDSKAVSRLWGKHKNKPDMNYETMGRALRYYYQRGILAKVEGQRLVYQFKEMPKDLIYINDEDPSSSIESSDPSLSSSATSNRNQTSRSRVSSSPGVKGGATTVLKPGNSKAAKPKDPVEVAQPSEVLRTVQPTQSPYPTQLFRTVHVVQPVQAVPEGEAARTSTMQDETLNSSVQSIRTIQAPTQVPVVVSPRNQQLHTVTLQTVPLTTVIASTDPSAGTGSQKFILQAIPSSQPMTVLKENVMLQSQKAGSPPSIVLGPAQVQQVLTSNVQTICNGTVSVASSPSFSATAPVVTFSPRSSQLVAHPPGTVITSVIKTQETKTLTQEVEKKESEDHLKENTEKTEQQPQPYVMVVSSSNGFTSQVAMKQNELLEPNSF
Summary of the method: as §1

[6] = molecular target: T5, EHF (Homo sapiens, UniProt Q9NZC4 1-300)
T5 sequence: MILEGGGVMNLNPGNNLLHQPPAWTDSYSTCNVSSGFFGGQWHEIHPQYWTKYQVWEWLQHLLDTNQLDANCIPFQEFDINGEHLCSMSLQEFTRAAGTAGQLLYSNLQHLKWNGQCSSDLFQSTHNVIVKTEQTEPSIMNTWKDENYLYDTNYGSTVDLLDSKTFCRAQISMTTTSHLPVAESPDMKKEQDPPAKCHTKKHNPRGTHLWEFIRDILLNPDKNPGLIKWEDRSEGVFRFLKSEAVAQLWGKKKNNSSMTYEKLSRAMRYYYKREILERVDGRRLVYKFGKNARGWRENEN
Summary of the method: as §1

[7] = molecular target: SPI1 (Homo sapiens, UniProt P17947 1-270)
Summary of the method: as §1

[8] = molecular target: SPIB (Homo sapiens, UniProt Q01892 1-262)
Sequence of SPIB (Q01892 whole entry): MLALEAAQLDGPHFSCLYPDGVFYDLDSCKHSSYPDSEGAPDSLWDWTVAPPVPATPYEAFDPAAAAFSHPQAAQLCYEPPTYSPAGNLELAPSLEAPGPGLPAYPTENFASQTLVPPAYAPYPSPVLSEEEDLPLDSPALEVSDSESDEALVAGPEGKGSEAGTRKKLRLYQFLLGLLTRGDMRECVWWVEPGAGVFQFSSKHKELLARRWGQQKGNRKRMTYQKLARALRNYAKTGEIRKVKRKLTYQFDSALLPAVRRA
Summary of the method: as §1

[9] = molecular target: T6, ELK3 (Homo sapiens, UniProt P41970 1-407)
T6 sequence: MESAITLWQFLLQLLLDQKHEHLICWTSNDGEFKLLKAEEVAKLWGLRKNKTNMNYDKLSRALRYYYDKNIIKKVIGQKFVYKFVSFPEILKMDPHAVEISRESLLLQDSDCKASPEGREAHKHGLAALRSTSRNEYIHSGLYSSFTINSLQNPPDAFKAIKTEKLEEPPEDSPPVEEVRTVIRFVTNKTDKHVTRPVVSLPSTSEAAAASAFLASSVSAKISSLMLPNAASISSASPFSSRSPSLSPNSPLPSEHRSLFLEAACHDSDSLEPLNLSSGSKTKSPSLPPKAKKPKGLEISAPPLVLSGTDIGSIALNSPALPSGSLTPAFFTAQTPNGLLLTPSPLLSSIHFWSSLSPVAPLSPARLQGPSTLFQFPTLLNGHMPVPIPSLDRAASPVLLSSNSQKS
Summary of the method: as §1

| Sequence | binding signal [1] | binding signal [2] | binding signal [3] | binding signal [4] | binding signal [5] | binding signal [6] | binding signal [7] | binding signal [8] | binding signal [9] |
| --- | --- | --- | --- | --- | --- | --- | --- | --- | --- |
| TCCATA | 1.33 fold enrichment (6-mer frequency, TF over GST control) | 1.3 fold enrichment (6-mer frequency, TF over GST control) | 1.18 fold enrichment (6-mer frequency, TF over GST control) | 1.25 fold enrichment (6-mer frequency, TF over GST control) | 1.23 fold enrichment (6-mer frequency, TF over GST control) | 1.24 fold enrichment (6-mer frequency, TF over GST control) | 1.18 fold enrichment (6-mer frequency, TF over GST control) | 1.21 fold enrichment (6-mer frequency, TF over GST control) | 1.35 fold enrichment (6-mer frequency, TF over GST control) |
| TGTTTT | 1.36 fold enrichment (6-mer frequency, TF over GST control) | 1.32 fold enrichment (6-mer frequency, TF over GST control) | 1.35 fold enrichment (6-mer frequency, TF over GST control) | 1.26 fold enrichment (6-mer frequency, TF over GST control) | 1.34 fold enrichment (6-mer frequency, TF over GST control) | 1.35 fold enrichment (6-mer frequency, TF over GST control) | 1.43 fold enrichment (6-mer frequency, TF over GST control) | 1.3 fold enrichment (6-mer frequency, TF over GST control) | 1.43 fold enrichment (6-mer frequency, TF over GST control) |
| TTGCCC | 1.37 fold enrichment (6-mer frequency, TF over GST control) | 1.43 fold enrichment (6-mer frequency, TF over GST control) | 1.33 fold enrichment (6-mer frequency, TF over GST control) | 1.28 fold enrichment (6-mer frequency, TF over GST control) | 1.3 fold enrichment (6-mer frequency, TF over GST control) | 1.22 fold enrichment (6-mer frequency, TF over GST control) | 1.29 fold enrichment (6-mer frequency, TF over GST control) | 1.33 fold enrichment (6-mer frequency, TF over GST control) | 1.23 fold enrichment (6-mer frequency, TF over GST control) |
| AAGTTC | 1.36 fold enrichment (6-mer frequency, TF over GST control) | 1.36 fold enrichment (6-mer frequency, TF over GST control) | 1.47 fold enrichment (6-mer frequency, TF over GST control) | 1.36 fold enrichment (6-mer frequency, TF over GST control) | 1.34 fold enrichment (6-mer frequency, TF over GST control) | 1.35 fold enrichment (6-mer frequency, TF over GST control) | 1.54 fold enrichment (6-mer frequency, TF over GST control) | 1.51 fold enrichment (6-mer frequency, TF over GST control) | 1.36 fold enrichment (6-mer frequency, TF over GST control) |
| ATTATA | 1.24 fold enrichment (6-mer frequency, TF over GST control) | 1.32 fold enrichment (6-mer frequency, TF over GST control) | 1.21 fold enrichment (6-mer frequency, TF over GST control) | 1.25 fold enrichment (6-mer frequency, TF over GST control) | 1.31 fold enrichment (6-mer frequency, TF over GST control) | 1.29 fold enrichment (6-mer frequency, TF over GST control) | 1.2 fold enrichment (6-mer frequency, TF over GST control) | 1.37 fold enrichment (6-mer frequency, TF over GST control) | 1.28 fold enrichment (6-mer frequency, TF over GST control) |
| CCCGAA | 1.44 fold enrichment (6-mer frequency, TF over GST control) | 1.26 fold enrichment (6-mer frequency, TF over GST control) | 1.51 fold enrichment (6-mer frequency, TF over GST control) | 1.18 fold enrichment (6-mer frequency, TF over GST control) | 1.39 fold enrichment (6-mer frequency, TF over GST control) | 1.3 fold enrichment (6-mer frequency, TF over GST control) | 1.36 fold enrichment (6-mer frequency, TF over GST control) | 1.27 fold enrichment (6-mer frequency, TF over GST control) | 1.2 fold enrichment (6-mer frequency, TF over GST control) |
| CCTTCT | 1.62 fold enrichment (6-mer frequency, TF over GST control) | 1.42 fold enrichment (6-mer frequency, TF over GST control) | 1.6 fold enrichment (6-mer frequency, TF over GST control) | 1.54 fold enrichment (6-mer frequency, TF over GST control) | 1.63 fold enrichment (6-mer frequency, TF over GST control) | 1.67 fold enrichment (6-mer frequency, TF over GST control) | 1.67 fold enrichment (6-mer frequency, TF over GST control) | 1.56 fold enrichment (6-mer frequency, TF over GST control) | 1.79 fold enrichment (6-mer frequency, TF over GST control) |
